Experimental data as given in the supplement of paper PMC11732987, “Enantioselective OTUD7B fragment discovery through chemoproteomics screening and high-throughput optimisation” (Communications Chemistry, 2025).

Experiments:
Test in all cases: log2 ratio of Biotin-Ahx-Ub-VS probe labelling (fragment/DMSO); higher = less target engagement (more negative = stronger competition), active = hit call of the paper (q ≤ 0.05, log2 ratio ≤ -1)
Conditions in all cases: compound concentration: 200 uM; treatment time: 3 h
USP42 = target: T1, USP42 (UniProt Q9H9J4)
T1 sequence (whole entry): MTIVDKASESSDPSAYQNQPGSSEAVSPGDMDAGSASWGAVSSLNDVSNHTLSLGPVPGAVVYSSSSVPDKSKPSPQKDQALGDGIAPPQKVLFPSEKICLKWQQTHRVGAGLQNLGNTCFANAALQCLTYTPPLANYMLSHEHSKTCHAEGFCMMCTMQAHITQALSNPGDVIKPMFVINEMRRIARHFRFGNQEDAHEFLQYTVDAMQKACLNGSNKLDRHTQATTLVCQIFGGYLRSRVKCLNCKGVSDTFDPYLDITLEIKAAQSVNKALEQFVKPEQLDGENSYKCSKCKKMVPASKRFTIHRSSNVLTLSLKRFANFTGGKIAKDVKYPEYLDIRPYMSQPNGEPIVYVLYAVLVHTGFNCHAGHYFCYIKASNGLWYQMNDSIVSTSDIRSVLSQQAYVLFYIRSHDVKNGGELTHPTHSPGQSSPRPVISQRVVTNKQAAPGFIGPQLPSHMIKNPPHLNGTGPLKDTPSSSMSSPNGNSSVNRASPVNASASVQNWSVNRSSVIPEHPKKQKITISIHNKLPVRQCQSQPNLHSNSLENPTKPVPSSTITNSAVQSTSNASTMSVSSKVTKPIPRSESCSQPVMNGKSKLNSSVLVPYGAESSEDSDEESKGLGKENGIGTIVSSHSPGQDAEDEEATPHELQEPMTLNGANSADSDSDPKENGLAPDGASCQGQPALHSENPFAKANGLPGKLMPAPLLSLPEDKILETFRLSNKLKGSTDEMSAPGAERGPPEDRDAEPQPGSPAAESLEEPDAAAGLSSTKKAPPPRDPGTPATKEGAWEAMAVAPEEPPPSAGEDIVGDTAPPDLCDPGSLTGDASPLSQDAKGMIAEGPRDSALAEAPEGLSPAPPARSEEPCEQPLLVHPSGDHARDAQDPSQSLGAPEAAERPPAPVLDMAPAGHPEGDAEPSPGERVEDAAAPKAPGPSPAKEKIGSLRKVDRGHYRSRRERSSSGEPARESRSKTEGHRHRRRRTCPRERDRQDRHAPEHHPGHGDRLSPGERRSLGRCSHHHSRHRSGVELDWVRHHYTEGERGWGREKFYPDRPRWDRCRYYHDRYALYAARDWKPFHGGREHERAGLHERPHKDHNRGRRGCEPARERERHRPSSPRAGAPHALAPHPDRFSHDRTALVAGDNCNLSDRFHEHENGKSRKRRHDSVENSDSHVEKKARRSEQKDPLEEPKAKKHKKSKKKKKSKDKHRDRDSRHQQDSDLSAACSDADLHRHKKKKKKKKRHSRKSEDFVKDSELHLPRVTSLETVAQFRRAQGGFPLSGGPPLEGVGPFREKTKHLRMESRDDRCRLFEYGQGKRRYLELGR
How it was run: (§1)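 Labelled DUBs from HEK293T lysate were NeutrAvidin-enriched, digested with LysC and trypsin, and run by diaPASEF LC-MS/MS. Before that, each 495 µg sample in Tris/CHAPS/IGEPAL buffer with protease inhibitors was treated in triplicate with fragment at 200 µM or vehicle for 3 h, then with Biotin-Ahx-Ub-VS at 0.5 µM final for 1 h. Values are average log2 ratios of fragment over vehicle by unpaired t-test, based on global-median-normalised Spectronaut label-free quantities from proteins with ≥2 unique peptides.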

USP46 = USP46 (UniProt P62068)
How it was run: as §1

USP47 = target: T2, USP47 (UniProt Q96K76)
T2 sequence (whole entry): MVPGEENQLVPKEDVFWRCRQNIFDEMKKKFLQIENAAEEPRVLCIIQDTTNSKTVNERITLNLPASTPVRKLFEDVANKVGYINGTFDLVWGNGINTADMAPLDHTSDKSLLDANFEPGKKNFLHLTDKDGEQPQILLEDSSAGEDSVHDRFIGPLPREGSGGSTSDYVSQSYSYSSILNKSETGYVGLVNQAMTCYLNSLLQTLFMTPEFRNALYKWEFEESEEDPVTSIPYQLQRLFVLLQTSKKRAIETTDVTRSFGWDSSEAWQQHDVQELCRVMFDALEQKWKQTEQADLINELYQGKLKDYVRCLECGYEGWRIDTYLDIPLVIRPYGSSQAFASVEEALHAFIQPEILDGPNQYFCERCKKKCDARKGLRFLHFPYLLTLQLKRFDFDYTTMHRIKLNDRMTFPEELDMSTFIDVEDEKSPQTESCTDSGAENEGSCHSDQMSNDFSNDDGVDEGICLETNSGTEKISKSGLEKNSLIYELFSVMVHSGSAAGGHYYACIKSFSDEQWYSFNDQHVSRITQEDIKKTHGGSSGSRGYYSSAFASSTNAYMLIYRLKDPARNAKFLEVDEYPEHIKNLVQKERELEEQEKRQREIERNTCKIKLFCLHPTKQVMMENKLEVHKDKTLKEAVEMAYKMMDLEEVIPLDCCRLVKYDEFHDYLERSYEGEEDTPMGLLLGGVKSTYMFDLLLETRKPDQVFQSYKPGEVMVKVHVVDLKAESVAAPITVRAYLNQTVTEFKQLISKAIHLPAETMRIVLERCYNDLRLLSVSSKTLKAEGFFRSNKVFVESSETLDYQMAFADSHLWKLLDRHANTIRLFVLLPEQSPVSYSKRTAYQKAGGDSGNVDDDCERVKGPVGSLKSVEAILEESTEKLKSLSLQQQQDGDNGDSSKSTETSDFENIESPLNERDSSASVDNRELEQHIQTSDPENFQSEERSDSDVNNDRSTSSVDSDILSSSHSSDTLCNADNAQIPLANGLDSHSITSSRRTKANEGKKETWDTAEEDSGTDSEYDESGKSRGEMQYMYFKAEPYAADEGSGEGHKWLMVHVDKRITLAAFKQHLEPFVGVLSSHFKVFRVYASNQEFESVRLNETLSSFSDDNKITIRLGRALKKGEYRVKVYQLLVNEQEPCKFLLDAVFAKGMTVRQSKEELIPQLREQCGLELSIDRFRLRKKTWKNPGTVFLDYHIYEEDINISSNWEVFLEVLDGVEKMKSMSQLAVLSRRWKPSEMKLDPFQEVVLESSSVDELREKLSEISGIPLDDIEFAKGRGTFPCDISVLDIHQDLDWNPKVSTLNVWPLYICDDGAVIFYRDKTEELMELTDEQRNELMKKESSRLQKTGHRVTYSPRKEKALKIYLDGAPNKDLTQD
How it was run: as §1

USP48 = target: T3, USP48 (UniProt Q86UV5)
T3 sequence (whole entry): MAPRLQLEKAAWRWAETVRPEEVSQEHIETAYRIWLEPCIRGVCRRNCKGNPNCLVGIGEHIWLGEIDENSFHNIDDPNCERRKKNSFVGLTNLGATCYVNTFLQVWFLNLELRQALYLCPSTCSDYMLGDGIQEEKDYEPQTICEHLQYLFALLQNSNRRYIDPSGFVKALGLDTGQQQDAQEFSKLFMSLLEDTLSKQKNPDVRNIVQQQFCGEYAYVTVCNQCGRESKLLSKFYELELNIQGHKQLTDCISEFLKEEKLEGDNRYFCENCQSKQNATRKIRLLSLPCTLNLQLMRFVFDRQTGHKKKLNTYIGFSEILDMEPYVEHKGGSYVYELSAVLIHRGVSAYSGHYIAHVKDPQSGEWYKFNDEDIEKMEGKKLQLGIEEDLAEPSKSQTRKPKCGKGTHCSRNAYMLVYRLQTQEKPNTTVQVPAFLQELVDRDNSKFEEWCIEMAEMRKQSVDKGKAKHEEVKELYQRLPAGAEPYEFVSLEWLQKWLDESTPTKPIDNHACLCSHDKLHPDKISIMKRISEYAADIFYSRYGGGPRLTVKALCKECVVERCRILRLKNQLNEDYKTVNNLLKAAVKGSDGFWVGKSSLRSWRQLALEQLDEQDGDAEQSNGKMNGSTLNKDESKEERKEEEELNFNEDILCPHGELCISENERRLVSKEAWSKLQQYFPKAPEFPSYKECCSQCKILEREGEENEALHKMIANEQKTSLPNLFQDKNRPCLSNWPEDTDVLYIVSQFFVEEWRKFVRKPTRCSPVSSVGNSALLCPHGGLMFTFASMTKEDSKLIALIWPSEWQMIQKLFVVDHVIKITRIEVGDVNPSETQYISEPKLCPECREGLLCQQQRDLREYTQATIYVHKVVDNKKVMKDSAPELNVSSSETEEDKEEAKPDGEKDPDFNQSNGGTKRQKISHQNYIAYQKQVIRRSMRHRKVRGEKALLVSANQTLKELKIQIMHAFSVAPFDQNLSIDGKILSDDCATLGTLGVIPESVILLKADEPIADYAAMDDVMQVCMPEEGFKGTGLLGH
How it was run: as §1

USP5 = target: T4, USP5 (UniProt P45974)
T4 sequence (whole entry): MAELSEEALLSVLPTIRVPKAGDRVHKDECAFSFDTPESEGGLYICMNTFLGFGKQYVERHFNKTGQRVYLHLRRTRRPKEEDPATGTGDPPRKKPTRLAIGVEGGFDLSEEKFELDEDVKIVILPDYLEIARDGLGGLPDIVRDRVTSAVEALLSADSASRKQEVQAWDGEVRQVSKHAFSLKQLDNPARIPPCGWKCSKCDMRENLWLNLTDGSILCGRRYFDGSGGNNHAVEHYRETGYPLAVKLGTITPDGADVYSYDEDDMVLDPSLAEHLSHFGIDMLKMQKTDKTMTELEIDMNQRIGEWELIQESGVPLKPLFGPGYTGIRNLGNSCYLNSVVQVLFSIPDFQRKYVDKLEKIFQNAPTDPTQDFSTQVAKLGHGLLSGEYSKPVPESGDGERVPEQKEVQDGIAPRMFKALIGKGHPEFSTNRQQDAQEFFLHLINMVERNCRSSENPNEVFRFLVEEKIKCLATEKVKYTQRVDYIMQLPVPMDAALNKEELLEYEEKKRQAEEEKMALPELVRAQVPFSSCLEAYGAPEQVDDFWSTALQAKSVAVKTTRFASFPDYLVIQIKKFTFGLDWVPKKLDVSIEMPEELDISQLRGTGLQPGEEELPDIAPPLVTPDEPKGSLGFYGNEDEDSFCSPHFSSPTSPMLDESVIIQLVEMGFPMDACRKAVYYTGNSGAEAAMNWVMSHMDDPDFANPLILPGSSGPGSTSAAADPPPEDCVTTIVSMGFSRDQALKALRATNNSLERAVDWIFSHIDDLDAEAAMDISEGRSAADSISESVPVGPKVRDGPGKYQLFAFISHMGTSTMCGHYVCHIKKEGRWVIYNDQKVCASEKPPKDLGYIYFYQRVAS
How it was run: as §1

USP54 = USP54 (UniProt Q70EL1)
How it was run: as §1

USP7 = USP7 (UniProt Q93009)
How it was run: as §1

USP8 = target: T5, USP8 (UniProt P40818)
T5 sequence (whole entry): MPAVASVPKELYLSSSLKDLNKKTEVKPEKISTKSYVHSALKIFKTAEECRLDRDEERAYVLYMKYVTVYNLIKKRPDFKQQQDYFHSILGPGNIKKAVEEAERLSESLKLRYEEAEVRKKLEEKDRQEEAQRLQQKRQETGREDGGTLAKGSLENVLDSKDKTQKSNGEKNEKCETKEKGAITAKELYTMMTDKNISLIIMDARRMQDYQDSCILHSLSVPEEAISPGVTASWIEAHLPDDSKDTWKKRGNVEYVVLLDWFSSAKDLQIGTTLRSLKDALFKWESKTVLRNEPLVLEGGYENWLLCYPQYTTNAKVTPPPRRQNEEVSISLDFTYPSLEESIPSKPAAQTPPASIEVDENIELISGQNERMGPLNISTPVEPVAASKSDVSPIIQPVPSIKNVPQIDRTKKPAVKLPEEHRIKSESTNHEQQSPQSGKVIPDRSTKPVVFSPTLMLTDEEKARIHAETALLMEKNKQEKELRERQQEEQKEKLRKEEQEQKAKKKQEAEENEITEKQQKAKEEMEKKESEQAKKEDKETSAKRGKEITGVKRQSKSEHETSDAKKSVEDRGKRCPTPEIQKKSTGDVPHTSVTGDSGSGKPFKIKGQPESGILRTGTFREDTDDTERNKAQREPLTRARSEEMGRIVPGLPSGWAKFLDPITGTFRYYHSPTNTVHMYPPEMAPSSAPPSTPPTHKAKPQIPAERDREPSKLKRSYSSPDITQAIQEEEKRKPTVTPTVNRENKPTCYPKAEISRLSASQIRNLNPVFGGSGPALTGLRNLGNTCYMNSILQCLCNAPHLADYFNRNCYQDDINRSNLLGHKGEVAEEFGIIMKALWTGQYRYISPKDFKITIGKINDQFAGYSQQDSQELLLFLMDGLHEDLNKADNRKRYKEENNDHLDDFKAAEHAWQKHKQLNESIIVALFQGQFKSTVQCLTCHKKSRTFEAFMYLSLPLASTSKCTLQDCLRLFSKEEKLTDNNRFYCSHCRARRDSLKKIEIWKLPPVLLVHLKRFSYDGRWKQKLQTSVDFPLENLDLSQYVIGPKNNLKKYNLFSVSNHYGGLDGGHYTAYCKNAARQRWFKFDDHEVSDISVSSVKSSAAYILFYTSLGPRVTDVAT
How it was run: as §1

Measured: log2 ratio of Biotin-Ahx-Ub-VS probe labelling

USP54, sequence (Q70EL1 whole entry): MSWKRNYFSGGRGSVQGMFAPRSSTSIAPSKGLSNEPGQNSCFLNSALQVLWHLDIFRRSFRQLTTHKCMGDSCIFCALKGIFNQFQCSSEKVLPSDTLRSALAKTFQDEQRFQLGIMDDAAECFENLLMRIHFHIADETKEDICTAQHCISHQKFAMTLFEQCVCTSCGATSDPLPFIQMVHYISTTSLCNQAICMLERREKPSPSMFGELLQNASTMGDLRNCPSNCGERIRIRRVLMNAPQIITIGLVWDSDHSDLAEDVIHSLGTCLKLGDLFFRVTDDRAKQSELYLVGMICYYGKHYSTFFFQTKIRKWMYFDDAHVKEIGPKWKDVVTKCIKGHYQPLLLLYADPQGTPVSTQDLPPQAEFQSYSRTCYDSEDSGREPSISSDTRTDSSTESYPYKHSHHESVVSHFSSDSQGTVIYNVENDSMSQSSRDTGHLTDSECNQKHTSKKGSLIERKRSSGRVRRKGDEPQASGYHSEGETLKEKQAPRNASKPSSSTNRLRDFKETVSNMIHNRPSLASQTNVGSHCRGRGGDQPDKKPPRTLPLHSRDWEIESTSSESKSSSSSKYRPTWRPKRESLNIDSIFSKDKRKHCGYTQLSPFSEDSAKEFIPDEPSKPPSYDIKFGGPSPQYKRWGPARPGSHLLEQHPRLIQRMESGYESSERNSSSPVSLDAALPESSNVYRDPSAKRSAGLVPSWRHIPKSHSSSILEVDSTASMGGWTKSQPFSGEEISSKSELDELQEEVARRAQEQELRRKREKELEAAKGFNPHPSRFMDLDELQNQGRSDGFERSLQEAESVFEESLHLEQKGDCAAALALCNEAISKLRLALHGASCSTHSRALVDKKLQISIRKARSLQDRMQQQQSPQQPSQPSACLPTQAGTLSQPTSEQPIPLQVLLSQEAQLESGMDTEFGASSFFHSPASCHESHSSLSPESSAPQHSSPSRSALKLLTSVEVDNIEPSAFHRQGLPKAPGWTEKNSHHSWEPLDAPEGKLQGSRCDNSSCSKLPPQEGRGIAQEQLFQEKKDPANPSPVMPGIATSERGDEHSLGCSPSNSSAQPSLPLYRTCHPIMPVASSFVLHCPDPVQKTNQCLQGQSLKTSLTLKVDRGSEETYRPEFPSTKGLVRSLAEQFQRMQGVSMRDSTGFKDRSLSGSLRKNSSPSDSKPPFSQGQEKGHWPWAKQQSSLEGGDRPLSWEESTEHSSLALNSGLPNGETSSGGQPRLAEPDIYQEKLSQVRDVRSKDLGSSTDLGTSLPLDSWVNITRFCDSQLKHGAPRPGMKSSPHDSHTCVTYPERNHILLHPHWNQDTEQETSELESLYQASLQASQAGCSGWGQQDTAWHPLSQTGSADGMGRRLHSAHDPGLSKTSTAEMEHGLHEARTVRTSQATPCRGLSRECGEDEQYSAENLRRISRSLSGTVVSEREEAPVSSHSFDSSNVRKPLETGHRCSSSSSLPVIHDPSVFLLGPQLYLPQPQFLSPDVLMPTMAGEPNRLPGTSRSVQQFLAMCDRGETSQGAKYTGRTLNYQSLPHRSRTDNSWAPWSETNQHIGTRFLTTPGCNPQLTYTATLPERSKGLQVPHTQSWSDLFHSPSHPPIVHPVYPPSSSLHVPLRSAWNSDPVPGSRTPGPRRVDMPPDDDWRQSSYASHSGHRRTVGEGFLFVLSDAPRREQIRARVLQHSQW
USP46, sequence (P62068 whole entry): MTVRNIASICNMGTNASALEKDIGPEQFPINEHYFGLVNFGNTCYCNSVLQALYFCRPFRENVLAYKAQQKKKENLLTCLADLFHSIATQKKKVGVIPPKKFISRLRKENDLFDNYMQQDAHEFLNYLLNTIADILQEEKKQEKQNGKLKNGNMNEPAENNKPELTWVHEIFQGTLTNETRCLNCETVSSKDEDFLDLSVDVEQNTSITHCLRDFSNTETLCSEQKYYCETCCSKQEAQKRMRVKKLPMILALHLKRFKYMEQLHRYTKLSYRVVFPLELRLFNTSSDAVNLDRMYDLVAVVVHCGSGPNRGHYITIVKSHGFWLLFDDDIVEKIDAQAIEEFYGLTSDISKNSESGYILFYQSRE
USP7, sequence (Q93009 whole entry, looked up): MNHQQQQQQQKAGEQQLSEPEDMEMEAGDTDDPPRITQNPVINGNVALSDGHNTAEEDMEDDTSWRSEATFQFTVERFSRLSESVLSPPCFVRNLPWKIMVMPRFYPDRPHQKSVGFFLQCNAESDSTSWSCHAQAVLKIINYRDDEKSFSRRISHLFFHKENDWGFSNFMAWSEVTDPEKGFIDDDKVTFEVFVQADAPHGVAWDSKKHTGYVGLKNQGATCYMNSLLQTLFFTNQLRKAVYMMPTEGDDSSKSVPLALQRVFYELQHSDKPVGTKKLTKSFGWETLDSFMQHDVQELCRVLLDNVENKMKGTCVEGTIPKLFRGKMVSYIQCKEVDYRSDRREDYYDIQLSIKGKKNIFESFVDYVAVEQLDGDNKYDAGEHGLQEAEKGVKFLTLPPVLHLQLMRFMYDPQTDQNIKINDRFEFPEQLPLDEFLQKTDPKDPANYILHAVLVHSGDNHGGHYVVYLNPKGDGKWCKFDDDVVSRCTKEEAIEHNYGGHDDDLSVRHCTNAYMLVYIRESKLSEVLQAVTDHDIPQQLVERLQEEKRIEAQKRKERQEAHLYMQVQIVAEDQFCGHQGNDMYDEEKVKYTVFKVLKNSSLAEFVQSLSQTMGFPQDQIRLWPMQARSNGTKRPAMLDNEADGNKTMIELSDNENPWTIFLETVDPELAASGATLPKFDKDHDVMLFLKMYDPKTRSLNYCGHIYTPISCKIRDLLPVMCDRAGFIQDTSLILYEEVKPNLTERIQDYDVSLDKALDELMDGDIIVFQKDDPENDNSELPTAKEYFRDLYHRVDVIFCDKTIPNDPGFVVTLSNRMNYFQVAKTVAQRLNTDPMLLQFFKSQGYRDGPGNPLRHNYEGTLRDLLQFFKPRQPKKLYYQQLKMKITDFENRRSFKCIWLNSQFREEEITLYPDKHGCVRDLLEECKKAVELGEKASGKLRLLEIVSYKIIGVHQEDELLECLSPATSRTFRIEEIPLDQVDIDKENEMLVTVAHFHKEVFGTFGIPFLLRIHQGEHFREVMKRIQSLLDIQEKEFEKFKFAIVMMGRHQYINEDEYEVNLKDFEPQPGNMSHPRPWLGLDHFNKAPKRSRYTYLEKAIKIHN

CN(C)C(=O)c1ccc(NC(=O)CCl)cc1
inactive: USP42 -0.0444 | USP46 -0.0105 | USP47 -0.38 | USP48 -0.84 | USP5 0.14 | USP54 -0.408 | USP7 -0.0714 | USP8 -0.446
